# Reference: PubChem BioAssay AID1508601 (ICCB-Longwood Screening Facility, Harvard Medical School, 2020)
# The campaign covered roughly 5,700 compounds. About 85 (1%) were called active. Cut-off read from the data, not from the text of the source: active = p53-positive nuclei above about 36% (passing the limit was not always enough); inactive = the rest. This excerpt belongs to a sample that is enriched for actives.
# Legend:
# [1] = nuclear p53 accumulation, HPV+ cells – imaging, p53-positive nuclei imaging, 24 h, 48 h (AID 1508601); conditions: 24/48 h
# [2] = molecular target: Cellular tumor antigen p53 (Homo sapiens) (UniProt P04637); test: as above; conditions: 24/48 h, stronger effect = higher value
# Chain of Cellular tumor antigen p53 (Homo sapiens) (P04637 whole entry, looked up): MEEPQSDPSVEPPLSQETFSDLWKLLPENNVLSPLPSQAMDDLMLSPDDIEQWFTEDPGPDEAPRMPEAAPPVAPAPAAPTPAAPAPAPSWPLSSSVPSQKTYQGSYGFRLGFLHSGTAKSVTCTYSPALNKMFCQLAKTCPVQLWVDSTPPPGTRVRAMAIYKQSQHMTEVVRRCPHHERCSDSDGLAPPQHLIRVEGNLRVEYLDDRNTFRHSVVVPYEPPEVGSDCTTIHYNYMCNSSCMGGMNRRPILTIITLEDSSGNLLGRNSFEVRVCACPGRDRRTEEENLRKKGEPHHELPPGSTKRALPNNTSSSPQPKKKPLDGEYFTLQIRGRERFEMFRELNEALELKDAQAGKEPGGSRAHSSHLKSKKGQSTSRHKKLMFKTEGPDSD
# [3] = measured here: cell number at 24 h, Library stock concentration: 10 mM
# [4] = measured here: cell number at 48 h, Library stock concentration: 10 mM
# [5] = Library stock concentration: 10 mM
# [6] = measured here: p53 positive nuclei at 24 h, Library stock concentration: 10 mM
# [7] = measured here: cell number at 24 h, concentration not given here
# [8] = measured here: cell number at 48 h, concentration not given here
# [9] = measured here: p53 positive nuclei at 24 h, concentration not given here
# [10] = measured here: cell number at 24 h, Library stock concentration: 46 uM
# [11] = measured here: cell number at 24 h, Library stock concentration: 278 uM
# [12] = measured here: cell number at 24 h, Library stock concentration: 1.67 mM
# [13] = measured here: cell number at 48 h, Library stock concentration: 46 uM
# [14] = measured here: cell number at 48 h, Library stock concentration: 278 uM
# [15] = measured here: cell number at 48 h, Library stock concentration: 1.67 mM
# [16] = Library stock concentration: 46 uM
# [17] = Library stock concentration: 278 uM
# [18] = Library stock concentration: 1.67 mM
# [19] = measured here: p53 positive nuclei at 24 h, Library stock concentration: 46 uM
# [20] = measured here: p53 positive nuclei at 24 h, Library stock concentration: 278 uM
# [21] = measured here: p53 positive nuclei at 24 h, Library stock concentration: 1.67 mM
compound,measurement,setting,value
CCn1cnc2c(Nc3cccc(Cl)c3)nc(NC3CCCCC3N)nc21 (stereo unspecified),"nuclei count, normalised","[1]; measured here: cell number at 24 h, Library stock concentration: 80 uM",108%
same,"nuclei count, normalised","[1]; measured here: cell number at 24 h, Library stock concentration: 400 uM",103%
same,"nuclei count, normalised","[1]; measured here: cell number at 24 h, Library stock concentration: 2 mM",91.4%
same,"nuclei count, normalised",[1]; [3],32.2%
same,"nuclei count, normalised","[1]; measured here: cell number at 48 h, Library stock concentration: 80 uM",110%
same,"nuclei count, normalised","[1]; measured here: cell number at 48 h, Library stock concentration: 400 uM",104%
same,"nuclei count, normalised","[1]; measured here: cell number at 48 h, Library stock concentration: 2 mM",98.2%
same,"nuclei count, normalised",[1]; [4],21.9%
same,"p53-positive nuclei, normalised",[2]; Library stock concentration: 80 uM,-0.102% (inactive)
same,"p53-positive nuclei, normalised",[2]; Library stock concentration: 400 uM,-0.0205% (inactive)
same,"p53-positive nuclei, normalised",[2]; Library stock concentration: 2 mM,0.0322% (inactive)
same,"p53-positive nuclei, normalised",[2]; [5],61.8% (active)
same,"p53-positive nuclei, normalised","[2]; measured here: p53 positive nuclei at 24 h, Library stock concentration: 80 uM",0.0806%
same,"p53-positive nuclei, normalised","[2]; measured here: p53 positive nuclei at 24 h, Library stock concentration: 400 uM",0.000598%
same,"p53-positive nuclei, normalised","[2]; measured here: p53 positive nuclei at 24 h, Library stock concentration: 2 mM",0.126%
same,"p53-positive nuclei, normalised",[2]; [6],48.5%
CCCCCCCCCCCCCCCCOC[C@H](COP(=O)([O-])OCC[N+](C)(C)C)OC(C)=O,"nuclei count, normalised",[1]; [7],107%
same,"nuclei count, normalised",[1]; [8],107%
same,"p53-positive nuclei, normalised",[2]; concentration not given here,-0.0025% (inactive)
same,"p53-positive nuclei, normalised",[2]; [9],-0.0227%
CCCCC/C=C\C/C=C\C/C=C\C/C=C\CCCC(=O)NC(CO)CO,"nuclei count, normalised",[1]; [7],103%
same,"nuclei count, normalised",[1]; [8],109%
same,"p53-positive nuclei, normalised",[2]; concentration not given here,0.067% (inactive)
same,"p53-positive nuclei, normalised",[2]; [9],-0.135%
CC1CN(Cc2ccc(F)cc2)CCN1C(=O)COc1ccc(Cl)cc1NC(N)=O (stereo unspecified),"nuclei count, normalised",[1]; [10],113%
same,"nuclei count, normalised",[1]; [11],111%
same,"nuclei count, normalised",[1]; [12],113%
same,"nuclei count, normalised",[1]; [3],116%
same,"nuclei count, normalised",[1]; [13],112%
same,"nuclei count, normalised",[1]; [14],110%
same,"nuclei count, normalised",[1]; [15],112%
same,"nuclei count, normalised",[1]; [4],112%
same,"p53-positive nuclei, normalised",[2]; [16],-0.174% (inactive)
same,"p53-positive nuclei, normalised",[2]; [17],-0.135% (inactive)
same,"p53-positive nuclei, normalised",[2]; [18],-0.0557% (inactive)
same,"p53-positive nuclei, normalised",[2]; [5],-0.323% (inactive)
same,"p53-positive nuclei, normalised",[2]; [19],0.0345%
same,"p53-positive nuclei, normalised",[2]; [20],-0.0826%
same,"p53-positive nuclei, normalised",[2]; [21],-0.151%
same,"p53-positive nuclei, normalised",[2]; [6],0.0332%
COc1ccc2c3c([nH]c2c1)C(CC(C)C)N1C(=O)C(CCC(=O)OC(C)(C)C)NC(=O)C1C3 (stereo unspecified),"nuclei count, normalised",[1]; [10],116%
same,"nuclei count, normalised",[1]; [11],114%
same,"nuclei count, normalised",[1]; [12],116%
same,"nuclei count, normalised",[1]; [3],118%
same,"nuclei count, normalised",[1]; [13],111%
same,"nuclei count, normalised",[1]; [14],106%
same,"nuclei count, normalised",[1]; [15],106%
same,"nuclei count, normalised",[1]; [4],108%
same,"p53-positive nuclei, normalised",[2]; [16],-0.285% (inactive)
same,"p53-positive nuclei, normalised",[2]; [17],-0.0842% (inactive)
same,"p53-positive nuclei, normalised",[2]; [18],-0.358% (inactive)
same,"p53-positive nuclei, normalised",[2]; [5],-0.016% (inactive)
same,"p53-positive nuclei, normalised",[2]; [19],-0.0846%
same,"p53-positive nuclei, normalised",[2]; [20],0.0359%
same,"p53-positive nuclei, normalised",[2]; [21],-0.151%
same,"p53-positive nuclei, normalised",[2]; [6],0.0251%
NOCCC(N)C(=O)O (stereo unspecified),"nuclei count, normalised","[1]; measured here: cell number at 24 h, Library stock concentration: 500 nM",99.2%
same,"nuclei count, normalised","[1]; measured here: cell number at 24 h, Library stock concentration: 1.5 uM",103%
same,"nuclei count, normalised","[1]; measured here: cell number at 24 h, Library stock concentration: 4.6 uM",103%
same,"nuclei count, normalised","[1]; measured here: cell number at 24 h, Library stock concentration: 13.7 uM",107%
same,"nuclei count, normalised","[1]; measured here: cell number at 24 h, Library stock concentration: 41 uM",111%
same,"nuclei count, normalised","[1]; measured here: cell number at 24 h, Library stock concentration: 123 uM",113%
same,"nuclei count, normalised","[1]; measured here: cell number at 24 h, Library stock concentration: 370 uM",115%
same,"nuclei count, normalised","[1]; measured here: cell number at 24 h, Library stock concentration: 1.111 mM",106%
same,"nuclei count, normalised","[1]; measured here: cell number at 24 h, Library stock concentration: 3.333 mM",110%
same,"nuclei count, normalised",[1]; [3],97.4%
same,"nuclei count, normalised","[1]; measured here: cell number at 48 h, Library stock concentration: 500 nM",98.5%
same,"nuclei count, normalised","[1]; measured here: cell number at 48 h, Library stock concentration: 1.5 uM",106%
same,"nuclei count, normalised","[1]; measured here: cell number at 48 h, Library stock concentration: 4.6 uM",104%
same,"nuclei count, normalised","[1]; measured here: cell number at 48 h, Library stock concentration: 13.7 uM",112%
same,"nuclei count, normalised","[1]; measured here: cell number at 48 h, Library stock concentration: 41 uM",113%
same,"nuclei count, normalised","[1]; measured here: cell number at 48 h, Library stock concentration: 123 uM",115%
same,"nuclei count, normalised","[1]; measured here: cell number at 48 h, Library stock concentration: 370 uM",114%
same,"nuclei count, normalised","[1]; measured here: cell number at 48 h, Library stock concentration: 1.111 mM",108%
same,"nuclei count, normalised","[1]; measured here: cell number at 48 h, Library stock concentration: 3.333 mM",112%
same,"nuclei count, normalised",[1]; [4],102%
same,"p53-positive nuclei, normalised",[2]; Library stock concentration: 500 nM,-0.0211% (inactive)
same,"p53-positive nuclei, normalised",[2]; Library stock concentration: 1.5 uM,-0.092% (inactive)
same,"p53-positive nuclei, normalised",[2]; Library stock concentration: 4.6 uM,-0.0486% (inactive)
same,"p53-positive nuclei, normalised",[2]; Library stock concentration: 13.7 uM,-0.0639% (inactive)
same,"p53-positive nuclei, normalised",[2]; Library stock concentration: 41 uM,0.121% (inactive)
same,"p53-positive nuclei, normalised",[2]; Library stock concentration: 123 uM,-0.0786% (inactive)
same,"p53-positive nuclei, normalised",[2]; Library stock concentration: 370 uM,-0.0673% (inactive)
same,"p53-positive nuclei, normalised",[2]; Library stock concentration: 1.111 mM,-0.0556% (inactive)
same,"p53-positive nuclei, normalised",[2]; Library stock concentration: 3.333 mM,-0.0652% (inactive)
same,"p53-positive nuclei, normalised",[2]; [5],-0.0323% (inactive)
same,"p53-positive nuclei, normalised","[2]; measured here: p53 positive nuclei at 24 h, Library stock concentration: 500 nM",0.111%
same,"p53-positive nuclei, normalised","[2]; measured here: p53 positive nuclei at 24 h, Library stock concentration: 1.5 uM",-0.132%
same,"p53-positive nuclei, normalised","[2]; measured here: p53 positive nuclei at 24 h, Library stock concentration: 4.6 uM",-0.00649%
same,"p53-positive nuclei, normalised","[2]; measured here: p53 positive nuclei at 24 h, Library stock concentration: 13.7 uM",-0.187%
same,"p53-positive nuclei, normalised","[2]; measured here: p53 positive nuclei at 24 h, Library stock concentration: 41 uM",0.0689%
same,"p53-positive nuclei, normalised","[2]; measured here: p53 positive nuclei at 24 h, Library stock concentration: 123 uM",-0.0424%
same,"p53-positive nuclei, normalised","[2]; measured here: p53 positive nuclei at 24 h, Library stock concentration: 370 uM",0.0115%
same,"p53-positive nuclei, normalised","[2]; measured here: p53 positive nuclei at 24 h, Library stock concentration: 1.111 mM",0.0344%
same,"p53-positive nuclei, normalised","[2]; measured here: p53 positive nuclei at 24 h, Library stock concentration: 3.333 mM",-0.136%
same,"p53-positive nuclei, normalised",[2]; [6],-0.121%
